Compounds without any hit were thinned out: in the full panel of roughly 83,000, 20% have a hit.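 48-hour exposure, single concentration, 96-well plates; percent growth endpoint where 0 means no net growth. Active: below 10.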 Active and inactive are the calls of the source.
These compounds were tested on HT29 colon (assay: NCI-60 one-dose screen, 48 h (100 = growth as untreated, 0 = no growth, -100 = all killed)). Conditions: 10 µM unless noted.
Experimental: Growth inhibition of the HT29 human tumor cell line is measured as a screen for anti-cancer activity. Cells are grown in 96 well plates and exposed to the test compound for 48 hours. Compounds are tested at a single concentration, which is 10^-5 M for most compounds. The reported endpoint is percent growth (GI% or GIPRCNT), where numbers from 0 - 100% represent growth inhibition, and numbers from -100% - 0 represent cell death. For example, a value of 40 represents 60% growth inhibition. A value of 0 means no net growth occurred over the course of the experiment. A value of -40 indicates 40% of cells at the beginning of the experiment died by the end of the experiment. A value of -100 means all cells are dead at the end of the experiment.
NCI-60 Human Tumor Cell Lines Screen was performed using the standard one-dose NCI protocol, which is described in more detail at https://dtp.cancer.gov/discovery_development/nci-60/default.htm.
Compounds with GIPRCNT values below 10 were considered active. Activity score was based on GIPRCNT using the following formula: […]
Score is 0 for GIPRCNT values of 100 or above, 50 for GIPRCNT values of 0, and 100 for GIPRCNT values of -100.

Q: `COc1ccc2c(c1OC)CO[C@@H]2[C@H]1c2c(cc3c(c2OC)OCO3)CCN1S(=O)(=O)c1cn(C)cn1` was tested. Which growth did it give?
A: 16.9% (inactive)

Q: For `O=C(CSc1nc2sc3c(c2c(=O)n1-c1ccccc1)CCCCC3)N/N=C/c1cccc([N+](=O)[O-])c1`, which growth is on record?
A: 32.3% (inactive)

Q: How did the growth turn out when `CCN1CCN(C(=O)[C@]23CCC(C)(C)C[C@@H]2C2=CC[C@@H]4[C@@]5(C)CCC(=O)C(C)(C)[C@@H]5CC[C@@]4(C)[C@]2(C)CC3)CC1` was run?
A: 8.29% (active)

Q: With `CC(C)=CC(=O)OCC(=O)O[C@@H]1C[C@]2(C(C)C)O[C@@]1(C)[C@@H]1CC[C@@H](C)[C@H]1[C@@H]2OC(=O)/C=C/c1ccccc1` as the compound, how does the growth read?
A: 85.8% (inactive)

Q: How did the growth turn out when `C=C(C)[C@@H]1CC[C@]2(C(=O)N3CCOCC3)CC[C@]3(C)[C@H](CC[C@@H]4[C@@]5(C)C/C(=C/c6ccncc6)C(=O)C(C)(C)[C@@H]5CC[C@]43C)[C@@H]12` was run?
A: 33.8% (inactive)

Q: `N#CSCC1CC(O)(c2ccccc2)CC(c2ccc(F)cc2)O1` (stereo not given) was tested. Which growth did it give?
A: -0.0912% (active)

Q: How did the growth turn out when `CC1=C2[C@@H](CC1)[C@]1(C)O[C@@](C(C)C)(C[C@H]1OC(=O)[C@H](C)O)[C@H]2OC(=O)/C=C/c1ccccc1` was run?
A: 82.8% (inactive)

Q: With `CC(C)C1=NOC(=O)C1=Cc1cn(-c2ccccc2)nc1-c1ccc(F)cc1` as the compound, how does the growth read?
A: 28.8% (inactive)

Q: With `CCOC(=O)C/C(=N\Nc1cc(=O)[nH]c2ccc(Br)cc12)C(=O)OCC` as the compound, how does the growth read?
A: 107% (inactive)

Q: With `CN(C)c1ccc(C(=O)OCCCCCCl)cc1` as the compound, how does the growth read?
A: 99.1% (inactive)

Q: With `Nc1[nH]n2cc(-c3ccccc3)nc2c1N=Nc1ccc(S(N)(=O)=O)cc1` as the compound, how does the growth read?
A: 38.8% (inactive)

Q: For `CCCCNC(=O)CC1=C(C)/C(=C/c2[nH]c(-c3ccc[nH]3)cc2OC)N=C1C`, which growth is on record?
A: 9.63% (active)

Q: `CCc1ccc(CCCC(=O)O)cc1` was tested. Which growth did it give?
A: 101% (inactive)

Q: For `CC(C)=CCC[C@](C)(O)[C@H]1CC[C@]2(C)[C@@H]1CC[C@@H]1[C@@]3(C)C/C(=C/c4ccco4)C(=O)C(C)(C)[C@@H]3CC[C@]12C`, which growth is on record?
A: 111% (inactive)

Q: With `Nc1c(C(=O)Nc2ccncc2)sc2nc3c(cc12)C(O)CCC3` (stereo not given) as the compound, how does the growth read?
A: 85.4% (inactive)

Q: `O=S(=O)(NCCCNc1nccc(-c2c(-c3ccc(F)c(O)c3)nc3sccn23)n1)c1ccccc1` was tested. Which growth did it give?
A: 51% (inactive)

Q: For `COc1ccc(CNc2c3ccccc3nc3ccccc23)cc1`, which growth is on record?
A: 19.3% (inactive)

Q: With `CC1=C([Se]CC(OC(=O)CC[Se]c2ccccc2)C(=O)NC(C)(C)C)C(=O)c2ccccc2C1=O` (stereo not given) as the compound, how does the growth read?
A: 5.28% (active)

Q: Which growth does the source give for `O=CN1N=C(c2cccc(Nc3ccnc4cc(Cl)ccc34)c2)CC1c1ccccc1` (stereo not given) here?
A: -2% (active)

Q: Which growth does the source give for `CCNCCNc1cc(-c2ccc(C(F)(F)F)cc2)c(C#N)c2nc3ccccc3n12` here?
A: -61.7% (active)

Q: How did the growth turn out when `Nc1nc(N)c(-c2ccc(Cl)c(Cl)c2)c(CBr)n1` was run?
A: 34.2% (inactive)

Q: For `Cc1ccc(-c2nc([P+](c3ccccc3)(c3ccccc3)c3ccccc3)c(S(=O)(=O)c3ccc(C)cc3)o2)cc1`, which growth is on record?
A: 0% (active)

Q: Which growth does the source give for `O=c1[nH]c(-c2ccccc2)nc2sc3cc(O)ccc3c12` here?
A: 106% (inactive)

Q: `COc1ccc(C(=O)Nc2cccc(-c3cc(=O)c4c(OC)c(OC)c(OC)cc4o3)c2)cc1` was tested. Which growth did it give?
A: 46.7% (inactive)

Q: How did the growth turn out when `COc1cc(C2c3cc(OC(C)=O)c(OC)cc3CC3C(=O)OCC32)ccc1OC(C)=O` (stereo not given) was run?
A: 97.6% (inactive)

Q: Which growth does the source give for `COc1ccc(C(C)=O)cc1S(=O)(=O)Nc1c(N)nc(SC)[nH]c1=O` here?
A: 104% (inactive)

Q: With `C1CCC([PH+](C2CCCCC2)C2CCCCC2[PH+](C2CCCCC2)C2CCCCC2)CC1.[Au].[CH-]1CCCCC1C1CCCC[N-]1` (stereo not given) as the compound, how does the growth read?
A: 2.8% (active)

Q: For `N#Cc1c(-c2ccccc2)[nH]c2ncc(-c3ccccc3)n2c1=O`, which growth is on record?
A: 106% (inactive)

Q: How did the growth turn out when `Nc1ncnc2c1C(c1ccccc1)c1ccc3ccccc3c1O2` (stereo not given) was run?
A: 92.5% (inactive)

Q: `COc1cc2c(c(OC)c1OC)CCC(c1cccc(C(=O)Nc3cccc(Cl)c3)c1)O2` (stereo not given) was tested. Which growth did it give?
A: 63.6% (inactive)

Q: `Cc1csc(Nc2nc(-c3ccccn3)nc(C(Cl)(Cl)Cl)n2)n1` was tested. Which growth did it give?
A: 68% (inactive)

Q: For `CC1(C)COB(OCC(C)(C)COB2OCC(C)(C)CO2)OC1`, which growth is on record?
A: 110% (inactive)

Q: For `Oc1c(Br)cc(Br)c2ccc(Cn3cc(-c4ccccc4C(F)(F)F)nn3)nc12`, which growth is on record?
A: 107% (inactive)

Q: With `COc1cc(OCc2cccc(Br)c2C)cc(OC)c1C=O` as the compound, how does the growth read?
A: 75% (inactive)

Q: How did the growth turn out when `C=CCSc1nnc(NC(=O)CCl)s1` was run?
A: 110% (inactive)

Q: For `O=C1c2ccccc2-c2c1c1c(=O)[nH]c3ccccc3c1n2Cc1ccccc1`, which growth is on record?
A: 75.6% (inactive)

Q: `CC1CCc2c(C(=O)Nc3ncc(Cc4cccc([N+](=O)[O-])c4)s3)csc2C1` (stereo not given) was tested. Which growth did it give?
A: 14.9% (inactive)

Q: With `COc1cc2ncnc(Nc3ccc(F)c(Cl)c3)c2cc1OCC(=O)N1CCN(c2ccccc2)CC1` as the compound, how does the growth read?
A: 90.4% (inactive)

Q: How did the growth turn out when `C=C1C(=O)O[C@H]2[C@H]1CC/C(COC(=O)C(=O)c1cn(C)c3ccc(Cl)cc13)=C\CC[C@@]1(C)O[C@@H]21` was run?
A: -71.3% (active)

Q: Which growth does the source give for `C=C1C(=O)O[C@H]2[C@H]1CC/C(COC(=O)NCc1ccc(Cn3c(=O)sn(CCCCC)c3=O)cc1)=C\CC[C@@]1(C)O[C@@H]21` here?
A: -33.4% (active)

Source: PubChem BioAssay (NCI)
